A selection: hits, their analogues and other compounds. The true share with any hit is near 11%.
PNC inhibitor: blocks assembly of the perinucleolar compartment | actives 3.1% (n = 140,000) | AID 2417 | PC3M PTB-GFP, PNC prevalence imaging, 16 h; hits give low values | activity change (PNC), negative = inhibition, % at 10 µM;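 active = readout at or below -70, meaning at least 70% loss of cells showing the perinucleolar compartment, a nuclear body marking cancer cells; inconclusive = readout between -30 and a set limit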;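 also: plate controls were DMSO wells for no effect and camptothecin positive control wells for full effect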
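PC3M cells stably expressing PTB-GFP, 750–1000 cells/well, treated 16 h at 37 °C with compound (23 nl of library stock), in duplicate. After paraformaldehyde fixation and Hoechst stain, imaged at 20x; PNC prevalence scored by image analysis.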
HPGD inh: HPGD (human) dehydrogenase inhibition; P15428; purified HPGD, NADH fluorescence kinetic, PGE2 substrate; Potency, µM, for the others: at the top dose activity change, negative = inhibition, most hits filed as inhibitors; actives 4.3% (n = 150,000); also: potency is read from the fitted curve at half-maximal effect
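20 nM HPGD preincubated 15 min at room temperature with compound in 50 mM Tris-HCl pH 8, 0.01% Tween 20. Started with 1 mM NAD+ and 30 uM prostaglandin E2; NADH fluorescence (360/450 nm) read 5 times over 30-s intervals, last minus first.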
ALDH1A1 block: inhibitors of human aldehyde dehydrogenase 1A1; actives 7.3% (n = 220,000); P00352; Potency, µM (doses to about 75.3 µM), for inactives: at the highest dose activity, negative = inhibition, most hits filed as inhibitors; AID 1030; Purified ALDH1A1, NADH fluorescence, propionaldehyde substrate;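 also: potency is read from the fitted curve at half-maximal effect; plate controls were no enzyme wells and a reference inhibitor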
Target sequence (P00352 whole entry, looked up): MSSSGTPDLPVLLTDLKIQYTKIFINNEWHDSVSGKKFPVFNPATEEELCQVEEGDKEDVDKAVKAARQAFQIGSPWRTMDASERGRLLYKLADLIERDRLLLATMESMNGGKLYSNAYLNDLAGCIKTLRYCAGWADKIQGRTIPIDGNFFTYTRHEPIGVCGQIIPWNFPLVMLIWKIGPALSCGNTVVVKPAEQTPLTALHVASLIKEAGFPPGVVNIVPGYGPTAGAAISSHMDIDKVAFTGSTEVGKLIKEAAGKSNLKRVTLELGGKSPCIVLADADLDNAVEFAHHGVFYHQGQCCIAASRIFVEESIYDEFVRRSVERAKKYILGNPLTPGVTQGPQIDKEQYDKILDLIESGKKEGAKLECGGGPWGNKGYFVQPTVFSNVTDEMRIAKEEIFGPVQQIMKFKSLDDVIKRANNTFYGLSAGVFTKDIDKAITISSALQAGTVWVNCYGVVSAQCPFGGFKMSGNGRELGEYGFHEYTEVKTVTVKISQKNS
Starred values were filed as active, the others as inactive; ? = inconclusive; . = not tested or not shown; ! = a repeat was not active; [ ] = dose if it differs, or a comment. Unless noted, calls follow the shape of the dose curve; as a rule, active = well fitted inhibition curve with a large enough effect (not every such curve was filed as active); inconclusive = small, poorly fitted or top-dose-only effect, or another doubt; inactive = no such curve, though single readings can be large or run the other way. Unless noted, % is scaled to controls: 0 for no effect and ±100 for the full control effect.

SMILES	PNC inhibitor	HPGD inh	ALDH1A1 block
Cc1ccc(S(=O)(=O)N(Cc2ccc(Cl)cc2)c2ccccc2C(=O)NCc2ccco2)cc1	?	.	-1%
CCCNC(=O)N1CCN(S(C)(=O)=O)CC1	.	.	4%
O=C(Nc1ccc(F)c(Cl)c1)c1ccc2c(=O)n3c(nc2c1)CCCCC3	?	.	25µM*
CS(=O)(=O)N1CCC(C(=O)N2CCN(c3ccccc3F)CC2)CC1	.	.	8%
CN1CCN(C(=O)c2cc3nc(-c4ccccc4)cc(C(F)(F)F)n3n2)CC1	17	10µM*	-5%
CCN1C(C)=C(C(=O)OC)C(c2ccccc2)N2C(=O)[C@@]3(C(=O)OC)O[C@@]12C1C(=O)CCCC13 (stereo not given in full)	.	.	-1%[13.5 µM]
CCOC(=O)c1nc(C)nc(Sc2n[nH]c(-c3ccc(C(C)(C)C)cc3)n2)c1C	.	.	-8%
Cc1ccc(/C=C2/NC(=O)N(c3ccccc3)C2=O)o1	-2	-21%	10µM*
COc1ccc(CC(=O)NCc2nnc(SCc3ccc(C)cc3)n2C)cc1	-92*	-12%	-4%
CC1(C)CC(=O)C(C=N)=C(O)C1	34	0%	-2%
CN(C)C(=O)C1CCN(Cc2c[nH]c3ccccc23)CC1	.	0%	14%[13.5 µM]
CN(C)CCCNCCCN	.	-9%	-1%
Cc1cc2nccc(-c3ccc(Cl)c([N+](=O)[O-])c3)n2n1	.	.	-11%
COc1ccc(/C=N/N2CCOCC2)cc1O	-81*	-8%	3%
COCCn1c(CN2CCc3ccccc3C2)nc2c1c(=O)n(C)c(=O)n2C	.	.	5%
COC(=O)C/C=C\[C@@H](C)[C@@H](/C=N\O[C@@H]1O[C@H](COC(C)=O)[C@H](OC(C)=O)[C@H](OC(C)=O)[C@H]1OC(C)=O)OC	.	.	-1%[13.5 µM]
CCOC(=O)CCS(=O)(=O)c1nc(-c2ccccc2)cc(C(F)(F)F)n1	-8	16µM*	-19%
COc1ccc(NC(=O)CSc2nc(C)c3c(c2C#N)CCCC3)cc1	69	-4%	8%
CCOC(=O)C1(Cc2cccc(Cl)c2)CCCN(C(=O)C2CC2)C1 (stereo not given)	.	.	1%
Cc1nc(N2CCOCC2)nc(N2CCCC2)c1[N+](=O)[O-]	-18	2%	?
CCCCn1c(SCC(=O)NCc2ccco2)nnc1-c1ccoc1C	36	-8%	-12%
c1ccc2c(COn3nnc4ccccc43)cccc2c1	-2	?	-64%
CCOC(=O)c1c(NC(=O)CS(=O)(=O)c2cn(CC)c3ccccc23)sc2c1CCCCC2	51	-10%	10µM*
Cn1cccc1/C=N/n1c(-c2ccc(Cl)cc2Cl)n[nH]c1=S	15	13µM*	?
Cc1c(N(C(=O)c2ccccn2)C2(C(=O)NC3CCCCC3)CCCCC2)c(=O)n(-c2ccccc2)n1C	.	.	0%
SMILES	PNC inhibitor	HPGD inh	ALDH1A1 block
CC(C)NCC[C@@H](O)c1cc2ccccc2o1	.	-7%	-4%[13.5 µM]
COc1cc(C2CC(=O)NC(SCC(=O)Nc3ccccc3C)=C2C#N)ccc1O (stereo not given)	-5	-1%	-2%
O=[N+]([O-])c1cc(-c2nc3nc4ccccc4nc3n2CCc2ccccc2)cc([N+](=O)[O-])c1	14	?	-9%
COCCNC(=S)N/N=C(\C)c1ccc(O)cc1	0	-15%	18%
O=C(Nc1ccc(N2CCCC2)c(Cl)c1)c1cccnc1	252	-26%	8.9µM*
Cc1ccc(-n2c(C)nnc2SCC(=O)NNC(=O)c2ccco2)cc1	.	.	5%
COc1cccc([C@@H]2Oc3ccc(Br)cc3C[C@H]2OC(=O)N[C@H]2CCCc3ccccc32)c1	.	-8%	2%
COc1ccc2oc(=O)c(-c3ccccc3C(=O)N3CCOCC3)cc2c1	7	?	?
CC(=O)c1c(C)nc2cc(Cl)ccc2c1N	-95*	-2%	2%
CC(=O)Nc1ccc(OCC[n+]2cccc(C(N)=O)c2)cc1	.	.	16%
Cc1ccc(NC(=O)/C=C\C(=O)NCC(=O)O)cc1C	-16	-18%	5µM*
O=S(=O)(/N=C(/Nc1ccc(F)c(F)c1F)c1ccccc1)c1ccccc1	-21	-6%	-15%
N#Cc1cccc(NC(=O)N2CCCC3(CCN(C(=O)c4ccco4)CC3)C2)c1	.	-23%	22µM*
Cc1ccc(SCC(=O)NCc2ccc(F)cc2)cc1	.	.	1%
COc1ncc2nc(CCc3ccccc3)c(=O)n(Cc3ccc(F)cc3)c2n1	.	-13%	0%
OCCC1CN(Cc2cccn2-c2ccccn2)CCN1Cc1ccccc1 (stereo not given)	.	.	1%
COc1ccc(C/C(N)=N/OC(=O)C(c2ccccc2)c2ccccc2)cc1OC	-5	.	6.3µM*
Cc1ccc(/C=C/C(=O)O)cc1S(=O)(=O)N(CCO)CCO	-103*	-2%	8%
